Structures can show the parent of a compound that is named as a salt.
What follows are molecules tested on Saccharomyces cerevisiae BY4741 SeMeCo community (assay: z-score of subpopulation abundance vs DMSO median, subpopulation auxotrophic for LM; higher = larger share of this subpopulation than in DMSO controls). Conditions: 10 µM; 24 h; SM minimal medium; subpopulation (auxotrophy): LM.
Experimental: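 Fluorescent four-plasmid SeMeCo (self-establishing metabolically cooperating S. cerevisiae BY4741 community; plasmids pH-mRuby2, pL-mWasabi, pU-eCFP, pM-TagRFP657) was grown 24 h in minimal SM medium with each Selleck FDA-approved drug at 10 µM in 384-well plates. Cells were fixed and imaged by high-content confocal microscopy. For each auxotrophic subpopulation (and the prototroph), a z-score gives the deviation from the DMSO vehicle-control population median.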

| Structure (SMILES) | z-score of subpopulation abundance |
| --- | --- |
| C=CN1CCCC1=O.II [Povidone iodine] | -0.46 |
| CN[C@@H]1[C@@H](O)[C@@H](O[C@@H]2[C@@H](O)[C@H](O[C@H]3O[C@H](CN)CC[C@H]3N)[C@@H](N)C[C@H]2N)OC[C@]1(C)O.CN[C@@H]1[C@@H](O)[C@@H](O[C@@H]2[C@@H](O)[C@H](O[C@H]3O[C@H]([C@@H](C)N)CC[C@H]3N)[C@@H](N)C[C@H]2N)OC[C@]1(C)O.CN[C@@H]1[C@@H](O)[C@@H](O[C@@H]2[C@@H](O)[C@H](O[C@H]3O[C@H]([C@@H](C)NC)CC[C@H]3N)[C@@H](N)C[C@H]2N)OC[C@]1(C)O [Gentamicin Sulfate] | -0.12 |
| CC(NC(C)(C)C)C(=O)c1cccc(Cl)c1 (stereo not given) [Amfebutamone (Bupropion) HCl] | -0.59 |
| Cc1cc(C(C#N)c2ccc(Cl)cc2)c(Cl)cc1NC(=O)c1cc(I)cc(I)c1O (stereo not given) [Closantel] | 1.19 |
| CN1[C@@H]2CC[C@H]1C[C@@H](OC(=O)[C@H](CO)c1ccccc1)C2 [Hyoscyamine] | -0.17 |
| CC(=O)OCC1=C(C(=O)O)N2C(=O)C(N)C2SC1 (stereo not given) [7-Aminocephalosporanic acid] | -0.28 |
| NCCc1c[nH]c2ccc(O)cc12 [Serotonin HCl] | -1.09 |
| CCCN1C[C@H](CSC)C[C@@H]2c3cccc4[nH]cc(c34)C[C@H]21 [Pergolide Mesylate] | -0.22 |
| CC(C)=CCOc1c2occc2cc2ccc(=O)oc12 [Imperatorin] | 0 |
| CN(C)C(=O)Oc1cccc([N+](C)(C)C)c1 [Neostigmine Bromide] | 0.26 |
| CCN(C)C(=O)Oc1cccc([C@H](C)N(C)C)c1 [Rivastigmine] | -0.54 |
| O=C(O[C@H]1C[N+]2(CCCOc3ccccc3)CCC1CC2)C(O)(c1cccs1)c1cccs1 [Aclidinium Bromide] | -0.14 |
| O=[N+]([O-])C(Br)(CO)CO [Bronopol] | -0.89 |
| CCCCCCCCCCCCCCCC[n+]1ccccc1 [Cetylpyridinium Chloride] | 0.44 |
| Oc1cccc2cccnc12 [8-Hydroxyquinoline] | -0.41 |
| CC[C@@H](C(N)=O)N1CCCC1=O [Levetiracetam] | -0.55 |
| CCN(CC)CCOC(=O)C(O)(c1ccccc1)c1ccccc1 [Benactyzine hydrochloride] | 0.4 |
| Oc1cc(Cl)ccc1Oc1ccc(Cl)cc1Cl [Triclosan] | -2.25 |
| CN1c2ccccc2C(NCCCCCCC(=O)O)c2ccc(Cl)cc2S1(=O)=O (stereo not given) [Tianeptine sodium] | -0.12 |
| C=CC[C@]1(O)CC[C@H]2[C@@H]3CCC4=CC(=O)CCC4=C3C=C[C@@]21C [Altrenogest] | 0.15 |

| Structure (SMILES) | z-score of subpopulation abundance |
| --- | --- |
| C=C(C)[C@H]1Cc2c(ccc3c2O[C@@H]2COc4cc(OC)c(OC)cc4[C@@H]2C3=O)O1 [Rotenone (Barbasco)] | -0.22 |
| C=C[C@H]1CN2CC[C@H]1C[C@H]2[C@H](O)c1ccnc2ccccc12 [Cinchonidine] | -0.08 |
| CC(=O)O[C@H]1C[C@@H]2CC[C@@H]3[C@H](CC[C@@]4(C)[C@H]3C[C@H]([N+]3(C)CCCCC3)[C@@H]4OC(C)=O)[C@@]2(C)C[C@@H]1[N+]1(C)CCCCC1 [Pancuronium dibromide] | -1.26 |
| Nc1ccncc1 [4-Aminopyridine] | 0.74 |
| CCOC(=O)Nc1ccc(NCc2ccc(F)cc2)cc1N [Retigabine] | -0.12 |
| C[C@@H]1CC[C@H]2[C@@H](C)C(=O)O[C@@H]3O[C@@]4(C)CC[C@@H]1[C@]32OO4 [Artemisinin] | -1.74 |
| CC(C)N(CCC(C(N)=O)(c1ccccc1)c1ccccn1)C(C)C (stereo not given) [Disopyramide] | 1.31 |
| COc1ccc2c(c1)[C@]13CCCC[C@@H]1[C@H](C2)N(C)CC3 [Dextromethorphan hydrobromide hydrate] | -0.18 |
| CN(C)[C@@H]1C(=O)C(C(N)=O)=C(O)[C@@]2(O)C(=O)C3=C(O)c4c(O)cccc4[C@@](C)(O)[C@H]3[C@H](O)[C@@H]12 [Oxytetracycline Dihydrate] | -0.49 |
| C[N+]12CCC(CC1)C(OC(=O)C(O)(c1ccccc1)c1ccccc1)C2 (stereo not given) [Clidinium Bromide] | -0.72 |
| C=CCN1C[C@H](C(=O)N(CCCN(C)C)C(=O)NCC)C[C@@H]2c3cccc4[nH]cc(c34)C[C@H]21 [Cabergoline] | -0.31 |
| CN(C)C(=O)Oc1ccc[n+](C)c1 [Pyridostigmine Bromide] | -0.35 |
| NCC(O)c1ccc(O)cc1 (racemic) [(+,-)-Octopamine HCl] | 0 |
| O=C(O[C@H]1C[C@H]2CC[C@@H](C1)[N+]21CCCC1)C(O)(c1ccccc1)c1ccccc1 [Trospium chloride] | -0.54 |
| CN(C)[C@@H]1C(=O)C(C(N)=O)=C(O)[C@@]2(O)C(=O)C3=C(O)c4c(O)cccc4[C@@](C)(O)[C@H]3C[C@@H]12 [Tetracycline HCl] | -0.24 |
| CCC1=C[C@H]2CN3CCc4c([nH]c5ccccc45)[C@](C(=O)OC)(C2)[C@H]13 [Catharanthine] | -0.74 |
| CC1(C)SC2C(N)C(=O)N2C1C(=O)O (stereo not given) [6-Aminopenicillanic acid] | 0.56 |
| Cn1cc(C2=C(c3cn(C4CCN(Cc5ccccn5)CC4)c4ccccc34)C(=O)NC2=O)c2ccccc21 | -1.68 |
| N#Cc1nn(-c2c(Cl)cc(C(F)(F)F)cc2Cl)c(N)c1[S+]([O-])C(F)(F)F (stereo not given) [Fipronil] | -0.79 |
| COc1cc2c(cc1OC)C1CC(=O)C(CC(C)C)CN1CC2 (stereo not given) [Tetrabenazine (Xenazine)] | 0.75 |

— the supplement of paper PMC8975748
